Measured values taken from PubChem BioAssay (NCATS).
Several values for one entry are separate records, joined by “and”; a condition that tells them apart may be missing. Identical values can stand only once. Results filed as inconclusive are left out. Where a call stands in place of a potency, no number is given. A number with no mark means an inactive call. Activity calls are given as the source filed them. The call rests on the fitted dose curve; tested in HEK293 reporter line. Starred links: 1 amine or outer side, 2 acyl side, 3 side chain; linkers in the order of their positions; H or OH if unused. Positions of bridges follow the written chain, without caps; N, C: chain ends. Non-standard residues stand in square brackets, D forms with d. Residues, ends and D or L forms follow the SMILES beside them. ξ: configuration not given here. *: point of attachment. ΔAla(3-NHCONH2) = NC(=O)NC=C(N)C(=O)O; X1 = NC1=NCCC(C(N[*:1])C(=O)[*:2])N1; ξβ3hOrn = NCCCC(N)CC(=O)*; Dap = NC[CH](N)C(=O)O

Test: qHTS for Inhibitors of the Functional Ribonucleoprotein Complex (vRNP) of Lassa (LASV) Arenavirus: LASV Primary Screen - GLuc reporter signal (AID 1347082); further: nearly all actives have a fitted effect of over 60% in size
Conditions: LASV minigenome vRNP, Gaussia luciferase reporter; series mostly up to 57.5 µM
Potency means the concentration at half of the fitted maximal effect.

| SMILES | Potency | activity change, negative = inhibition |
| --- | --- | --- |
| CC(C)C[C@H](NC(=O)[C@H](Cc1ccccc1)NC(=O)c1cnccn1)B(O)O | 485 nM (active) | – |
| Cc1[nH]c(=O)c(C#N)cc1-c1ccncc1 | inactive | – |
| CC(C)NCC(O)c1ccc(O)c(O)c1 (stereo not drawn) | inactive | – |
| CCCNCC(O)COc1ccccc1C(=O)CCc1ccccc1 (stereo not drawn) | inactive | – |
| CN1CCc2cccc3c2[C@H]1Cc1ccc(O)c(O)c1-3 | inactive | – |
| COc1ccc2nc(S(=O)Cc3ncc(C)c(OC)c3C)[nH]c2c1 (stereo not drawn) | inactive | – |
| O=C(CCCCCCC(=O)Nc1ccccc1)NO | inactive | – |
| C=C(c1ccc(C(=O)O)cc1)c1cc2c(cc1C)C(C)(C)CCC2(C)C | inactive | – |
| CC(C)[N+](C)(CCOC(=O)C1c2ccccc2Oc2ccccc21)C(C)C | inactive | – |
| CN1CCN(C2=Nc3cc(Cl)ccc3Nc3ccccc32)CC1 | inactive | – |
| CC/C=C(\C(=O)N[C@@H]1C(=O)N2C(C(=O)OCOC(=O)C(C)(C)C)=C(COC(N)=O)CS[C@H]12)c1csc(N)n1 | inactive | – |
| NCCCC(N)CC(=O)NCC1NC(=O)C(CO)NC(=O)C(N)CNC(=O)C(C2CCN=C(N)N2)NC(=O)C(=CNC(N)=O)NC1=O (stereo not drawn) (H-[Dap]S[Dap](ξβ3hOrn)[ΔAla(3-NHCONH2)][X1]; lactam 1-C; configuration not given here) | – | 2.05% [at 0.757 µM] |
| CC1=C(C(=O)O)N2C(=O)[C@@H](NC(=O)[C@H](N)c3ccc(O)cc3)[C@H]2SC1 | inactive | – |
| CN(C)c1ccc(O)c2c1C[C@H]1C[C@H]3[C@H](N(C)C)C(=O)C(C(N)=O)=C(O)[C@@]3(O)C(=O)C1=C2O | inactive | – |
| COc1cc(NC(C)CCCN)c2ncccc2c1 (stereo not drawn) | inactive | – |
| O=C1C(=O)c2ccccc2C(O)=C1C1CCC(c2ccc(Cl)cc2)CC1 (stereo not drawn) | inactive | – |
| CC[C@@]1(O)C(=O)OCc2c1cc1n(c2=O)Cc2cc3c(CN(C)C)c(O)ccc3nc2-1 | 8630 nM (active) | – |
| CC(C)(C)C(=O)OCOP(=O)(COCCn1cnc2c(N)ncnc21)OCOC(=O)C(C)(C)C | inactive | – |
| COc1cc(Cc2cnc(N)nc2N)cc(OC)c1OC | inactive | – |
| CC(=O)O[C@]1(C(C)=O)CC[C@H]2[C@@H]3C=C(C)C4=CC(=O)CC[C@]4(C)[C@H]3CC[C@@]21C | inactive | – |

| SMILES | Potency | activity change, negative = inhibition |
| --- | --- | --- |
| O=c1n(CCCN2CCN(c3cccc(Cl)c3)CC2)nc2ccccn12 | inactive | – |
| CO[C@H]1C=CO[C@@]2(C)Oc3c(C)c(O)c4c(O)c(c(/C=N/N5CCN(C)CC5)c(O)c4c3C2=O)NC(=O)/C(C)=C\C=C[C@H](C)[C@H](O)[C@@H](C)[C@@H](O)[C@@H](C)[C@H](OC(C)=O)[C@@H]1C | inactive | – |
| CCCN(CCc1cccs1)[C@H]1CCc2c(O)cccc2C1 | inactive | – |
| CC[C@@H]([C@H](C)O)n1ncn(-c2ccc(N3CCN(c4ccc(OC[C@@H]5CO[C@@](Cn6cncn6)(c6ccc(F)cc6F)C5)cc4)CC3)cc2)c1=O | inactive | – |
| O=C(O)CCCc1ccccc1 | inactive | – |
| CN(C)CCC[C@@]1(c2ccc(F)cc2)OCc2cc(C#N)ccc21 | inactive | – |
| O[C@@H](CNC[C@H](O)[C@H]1CCc2cc(F)ccc2O1)[C@@H]1CCc2cc(F)ccc2O1 | inactive | – |
| N[C@@H](C(=O)N[C@@H]1C(=O)N2C(C(=O)O)=C(Cl)CS[C@H]12)c1ccccc1 | inactive | – |
| Cc1ccccc1C(OCCN(C)C)c1ccccc1 (stereo not drawn) | inactive | – |
| CN(C)C(=N)N=C(N)N | inactive | – |
| COc1cc2c(cc1OC)[C@@H]1CC(=O)[C@@H](CC(C)C)CN1CC2 | inactive | – |
| CN/C(=C\[N+](=O)[O-])NCCSCc1ccc(CN(C)C)o1 | inactive | – |
| O[C@@H]1CO[C@H]2[C@@H]1OC[C@@H]2O | inactive | – |
| O=C(O)c1cn(C2CC2)c2cc(N3CCNCC3)c(F)cc2c1=O | inactive | – |
| Cc1cc2c(s1)Nc1ccccc1N=C2N1CCN(C)CC1 | inactive | – |
| O=C(CCCN1CCC(O)(c2ccc(Cl)cc2)CC1)c1ccc(F)cc1 | inactive | – |
| CC(C)(O)c1ccccc1CC[C@@H](SCC1(CC(=O)O)CC1)c1cccc(/C=C/c2ccc3ccc(Cl)cc3n2)c1 | inactive | – |
| CN(C)CCOC(C)(c1ccccc1)c1ccccn1 (stereo not drawn) | inactive | – |
| CC(=O)Nc1nnc(S(N)(=O)=O)s1 | inactive | – |

Test: qHTS for Inhibitors of the Functional Ribonucleoprotein Complex (vRNP) of Lassa (LASV) Arenavirus: Viability assay - alamar blue signal for LASV Primary Screen (AID 1347083); further: nearly all actives have a fitted effect of over 80% in size
Conditions: cell viability, alamar blue fluorescence (LASV minigenome counter-screen); series mostly up to 57.5 µM

| SMILES | Potency | activity change, negative = reduced viability |
| --- | --- | --- |
| CC(C)C[C@H](NC(=O)[C@H](Cc1ccccc1)NC(=O)c1cnccn1)B(O)O | 217 nM (active) | – |
| Cc1[nH]c(=O)c(C#N)cc1-c1ccncc1 | inactive | – |
| CC(C)NCC(O)c1ccc(O)c(O)c1 (stereo not drawn) | inactive | – |
| CCCNCC(O)COc1ccccc1C(=O)CCc1ccccc1 (stereo not drawn) | inactive | – |
| CN1CCc2cccc3c2[C@H]1Cc1ccc(O)c(O)c1-3 | inactive | – |
| COc1ccc2nc(S(=O)Cc3ncc(C)c(OC)c3C)[nH]c2c1 (stereo not drawn) | inactive | – |
| O=C(CCCCCCC(=O)Nc1ccccc1)NO | 8.91 µM (active) and 7.69 µM (active) | – |
| C=C(c1ccc(C(=O)O)cc1)c1cc2c(cc1C)C(C)(C)CCC2(C)C | inactive | – |
| CC(C)[N+](C)(CCOC(=O)C1c2ccccc2Oc2ccccc21)C(C)C | inactive | – |
| CN1CCN(C2=Nc3cc(Cl)ccc3Nc3ccccc32)CC1 | inactive | – |
| CC/C=C(\C(=O)N[C@@H]1C(=O)N2C(C(=O)OCOC(=O)C(C)(C)C)=C(COC(N)=O)CS[C@H]12)c1csc(N)n1 | inactive | – |
| NCCCC(N)CC(=O)NCC1NC(=O)C(CO)NC(=O)C(N)CNC(=O)C(C2CCN=C(N)N2)NC(=O)C(=CNC(N)=O)NC1=O (stereo not drawn) (H-[Dap]S[Dap](ξβ3hOrn)[ΔAla(3-NHCONH2)][X1]; lactam 1-C; configuration not given here) | – | -7.39% [at 0.757 µM] |
| CC1=C(C(=O)O)N2C(=O)[C@@H](NC(=O)[C@H](N)c3ccc(O)cc3)[C@H]2SC1 | inactive | – |
| CN(C)c1ccc(O)c2c1C[C@H]1C[C@H]3[C@H](N(C)C)C(=O)C(C(N)=O)=C(O)[C@@]3(O)C(=O)C1=C2O | inactive | – |
| COc1cc(NC(C)CCCN)c2ncccc2c1 (stereo not drawn) | inactive | – |
| O=C1C(=O)c2ccccc2C(O)=C1C1CCC(c2ccc(Cl)cc2)CC1 (stereo not drawn) | inactive | – |
| CC[C@@]1(O)C(=O)OCc2c1cc1n(c2=O)Cc2cc3c(CN(C)C)c(O)ccc3nc2-1 | 2.82 µM (active) and 1.09 µM (active) | – |
| CC(C)(C)C(=O)OCOP(=O)(COCCn1cnc2c(N)ncnc21)OCOC(=O)C(C)(C)C | inactive | – |
| COc1cc(Cc2cnc(N)nc2N)cc(OC)c1OC | inactive | – |
| CC(=O)O[C@]1(C(C)=O)CC[C@H]2[C@@H]3C=C(C)C4=CC(=O)CC[C@]4(C)[C@H]3CC[C@@]21C | inactive | – |

| SMILES | Potency | activity change, negative = reduced viability |
| --- | --- | --- |
| O=c1n(CCCN2CCN(c3cccc(Cl)c3)CC2)nc2ccccn12 | inactive | – |
| CO[C@H]1C=CO[C@@]2(C)Oc3c(C)c(O)c4c(O)c(c(/C=N/N5CCN(C)CC5)c(O)c4c3C2=O)NC(=O)/C(C)=C\C=C[C@H](C)[C@H](O)[C@@H](C)[C@@H](O)[C@@H](C)[C@H](OC(C)=O)[C@@H]1C | inactive | – |
| CCCN(CCc1cccs1)[C@H]1CCc2c(O)cccc2C1 | inactive | – |
| CC[C@@H]([C@H](C)O)n1ncn(-c2ccc(N3CCN(c4ccc(OC[C@@H]5CO[C@@](Cn6cncn6)(c6ccc(F)cc6F)C5)cc4)CC3)cc2)c1=O | inactive | – |
| O=C(O)CCCc1ccccc1 | inactive | – |
| CN(C)CCC[C@@]1(c2ccc(F)cc2)OCc2cc(C#N)ccc21 | inactive | – |
| O[C@@H](CNC[C@H](O)[C@H]1CCc2cc(F)ccc2O1)[C@@H]1CCc2cc(F)ccc2O1 | inactive | – |
| N[C@@H](C(=O)N[C@@H]1C(=O)N2C(C(=O)O)=C(Cl)CS[C@H]12)c1ccccc1 | inactive | – |
| Cc1ccccc1C(OCCN(C)C)c1ccccc1 (stereo not drawn) | inactive | – |
| CN(C)C(=N)N=C(N)N | inactive | – |
| COc1cc2c(cc1OC)[C@@H]1CC(=O)[C@@H](CC(C)C)CN1CC2 | inactive | – |
| CN/C(=C\[N+](=O)[O-])NCCSCc1ccc(CN(C)C)o1 | inactive | – |
| O[C@@H]1CO[C@H]2[C@@H]1OC[C@@H]2O | inactive | – |
| O=C(O)c1cn(C2CC2)c2cc(N3CCNCC3)c(F)cc2c1=O | inactive | – |
| Cc1cc2c(s1)Nc1ccccc1N=C2N1CCN(C)CC1 | inactive | – |
| O=C(CCCN1CCC(O)(c2ccc(Cl)cc2)CC1)c1ccc(F)cc1 | inactive | – |
| CC(C)(O)c1ccccc1CC[C@@H](SCC1(CC(=O)O)CC1)c1cccc(/C=C/c2ccc3ccc(Cl)cc3n2)c1 | inactive | – |
| CN(C)CCOC(C)(c1ccccc1)c1ccccn1 (stereo not drawn) | inactive | – |
| CC(=O)Nc1nnc(S(N)(=O)=O)s1 | inactive | – |
